Values joined by “and” are separate entries in the source; they are usually repeats but may differ in a detail not shown here. Identical values can stand only once. Counter-ions that a name gives are not always drawn.
Experiments:
Assay in all cases: cell viability relative to vehicle control; higher = less cytotoxic
Conditions in all cases: 10 µM
[1] = test system: K562
How it was run: (§1)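 Mutant clones made by CRISPR editing and their isogenic wild-type counterparts, from four leukaemia lines, were exposed to a single 10 µM dose of each library compound for 48 h. The supernatant was then removed and CellTiter-Glo luminescence was read. Viability was reported as percent of the on-plate vehicle control.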

[2] = test system: MARIMO
How it was run: as §1

[3] = test system: MOLM14
How it was run: as §1

[4] = test system: OCI-AML2
How it was run: as §1

Row | SMILES | cell viability ([1]; SRSF2 genotype: SRSF2 P95H/wt) | cell viability ([1]; SRSF2 genotype: SRSF2 wt/wt) | cell viability ([2]; SRSF2 genotype: SRSF2 P95H/wt) | cell viability ([2]; SRSF2 genotype: SRSF2 wt/wt) | cell viability ([3]; SRSF2 genotype: SRSF2 P95H/wt) | cell viability ([3]; SRSF2 genotype: SRSF2 wt/wt) | cell viability ([4]; SRSF2 genotype: P95H/wt) | cell viability ([4]; SRSF2 genotype: wt/wt)
1 | O=C(O)c1ccc(Nc2ncc3c(n2)-c2ccc(Cl)cc2C(c2c(F)cccc2F)=NC3)cc1 | 66.5% and 78.8% | 68.1% | 80.4% | 88.1% | 51.4% | 35.4% | 41.3% | 38.8%
2 | C[C@H](C[C@H](O)[C@@H](O)C(C)(C)O)C1=C2C[C@H](O)[C@H]3[C@@]4(C)CCC(=O)C(C)(C)[C@@H]4CC[C@]3(C)[C@@]2(C)CC1 [Alisol A] | 85.4% and 85.1% | 89.8% | 86.9% | 79.1% | 98.4% | 96.2% | 84.9% | 83.5%
3 | Cc1ccc(C)c(OCCCC(C)(C)C(=O)O)c1 [Gemfibrozil (Lopid)] | 108% and 109% | 108% | 107% | 106% | 106% | 109% | 106% | 110%
4 | O=c1c2ccccc2nc(C=Cc2cccnc2)n1Cc1ccccc1 | 86.8% and 86.9% | 79.8% | 74.3% | 90.1% | 78.5% | 82.6% | 78.4% | 75.9%
5 | COc1ccc(C(=O)O)c(O)c1 [4-Methoxysalicylic acid] | 104% and 95.4% | 107% | 98.6% | 99.3% | 98.1% | 106% | 101% | 106%
6 | Cc1cc2c(C(=O)NCC(C)c3ccccc3)c(O)c(O)cc2c(O)c1-c1c(C)cc2c(C(=O)NCC(C)c3ccccc3)c(O)c(O)cc2c1O (stereo not given) [Sabutoclax] | 1.68% and 1.16% | 2.42% | 12.7% | 13.8% | 22.8% | 13.7% | 22.6% | 36%
7 | C[C@H]1COc2c(N3CCN(C)CC3)c(F)cc3c(=O)c(C(=O)O)cn1c23 [Levofloxacin hydrate] | 93.5% and 91% | 95.8% | 94.3% | 98.4% | 97.2% | 97.9% | 93.3% | 92.1%
8 | O=C(O)c1cc(=O)c2c(OCC(O)COc3cccc4oc(C(=O)O)cc(=O)c34)cccc2o1 [Disodium Cromoglycate] | 93.6% | 95% | 94.8% | 98.5% | 94% | 94.4% | 92.8% | 99%
9 | NCCOCCOCCNC(=O)Cc1ccc(Nc2nc(NCc3ccc(F)cc3)nc(NCC3CCCCC3)n2)cc1 [AP-III-a4 (ENOblock)] | 81.5% and 90.7% | 87.5% | 94.3% | 97.1% | 16% | 14% | 75.2% | 79.6%
10 | CC1=C(C(=O)OCCN(Cc2ccccc2)c2ccccc2)C(c2cccc([N+](=O)[O-])c2)C(P2(=O)OCC(C)(C)CO2)=C(C)N1 (stereo not given) [Efonidipine] | 78.8% and 87.3% | 83.7% | 95.5% | 98.4% | 82.2% | 95.7% | 104% | 82.3%
11 | CCCc1nn(C)c2c(=O)[nH]c(-c3cc(S(=O)(=O)N4CCN(C)CC4)ccc3OCC)nc12 [Sildenafil Mesylate] | 103% and 96.9% | 103% | 99% | 108% | 107% | 103% | 110% | 105%
12 | CN(Cc1cnc2nc(N)nc(N)c2n1)c1ccc(C(=O)N[C@@H](CCC(=O)O)C(=O)O)cc1 [Abitrexate (Methotrexate)] | 99.8% and 103% | 45.1% | 93% | 93.5% | 103% | 74% | 99.2% | 96.9%
13 | NCCc1c[nH]cn1 [Histamine] | 96.1% and 97.6% | 91.1% | 84% | 93% | 56% | 63.6% | 81.6% | 82.4%
14 | CN1CCN(Cc2ccc(-c3cnc4[nH]cc(-c5ccc6[nH]ccc6c5)c4c3)cc2)CC1 | 2.18% and 1.72% | 2.36% | 0.62% | 0.44% | 0.32% | 0.4% | 0.33% | 0.41%
15 | COC(=O)Nc1ccc(-c2nc(N3CCOCC3)c3cnn(C4CCN(C(=O)OC)CC4)c3n2)cc1 | 43.8% and 55.5% | 48.8% | 53.5% | 52% | 40.9% | 34.3% | 33.9% | 32.9%
16 | C/C(=N\NC(=O)c1cccc(S(=O)(=O)N2CCOCC2)c1)c1cc(Cl)ccc1O | 57.4% and 51.4% | 37% | 20.1% | 24.4% | 6.59% | 1.96% | 10.8% | 11.4%
17 | CCCCCCCCCCCCCCCC(=O)OCC [Ethyl palmitate] | 101% | 97.9% | 103% | 106% | 106% | 101% | 98% | 107%
18 | N[C@@H](Cc1cc(I)c(Oc2cc(I)c(O)c(I)c2)c(I)c1)C(=O)O [Levothyroxine sodium] | 89.6% and 92.8% | 106% | 102% | 104% | 92.9% | 101% | 100% | 94.3%
19 | C[C@]1(c2nc3c(C(N)=O)cccc3[nH]2)CCCN1 [ABT-888 (Veliparib)] | 93.1% and 93% | 89.4% | 91% | 96.5% | 82.4% | 79% | 70.2% | 83.5%
20 | N#CC(c1ccc(Cl)cc1)c1c(Cl)cc(-n2ncc(=O)[nH]c2=O)cc1Cl (stereo not given) [Diclazuril] | 101% and 88.5% | 85.2% | 83.8% | 94.7% | 84.4% | 86.3% | 91.3% | 80.8%

Row | SMILES | cell viability ([1]; SRSF2 genotype: SRSF2 P95H/wt) | cell viability ([1]; SRSF2 genotype: SRSF2 wt/wt) | cell viability ([2]; SRSF2 genotype: SRSF2 P95H/wt) | cell viability ([2]; SRSF2 genotype: SRSF2 wt/wt) | cell viability ([3]; SRSF2 genotype: SRSF2 P95H/wt) | cell viability ([3]; SRSF2 genotype: SRSF2 wt/wt) | cell viability ([4]; SRSF2 genotype: P95H/wt) | cell viability ([4]; SRSF2 genotype: wt/wt)
21 | CC(C)c1ccc(C=O)cc1 [4-Isopropylbenzaldehyde] | 94.1% and 90.8% | 92.4% | 94.5% | 99.9% | 86.2% | 94.9% | 89.9% | 93.4%
22 | COc1cc2ncnc(Nc3cccc(Cl)c3)c2cc1OC [AG-1478 (Tyrphostin AG-1478)] | 75% and 83.2% | 76.4% | 81.7% | 90% | 59.7% | 67.6% | 58% | 62.2%
23 | COc1cc2c(cc1O)C[C@H]1c3cc(O)c(OC)cc3CC[N@@+]1(C)C2 [Phellodendrine] | 104% and 97.8% | 102% | 98.9% | 98.7% | 111% | 102% | 101% | 96.4%
24 | CC(C)NCC(O)c1ccc(O)c(O)c1 (stereo not given) [Isoprenaline hydrochloride] | 92.4% and 104% | 96.9% | 98.4% | 100% | 89.7% | 96.5% | 104% | 101%
25 | CC(C)(c1ccc(OCC(O)CO)cc1)c1ccc(OCC(O)CCl)cc1 (stereo not given) | 82.3% and 81.7% | 85.8% | 83.5% | 104% | 86% | 90.9% | 84.8% | 86.5%
26 | CN(C)CC[C@H](CSc1ccccc1)Nc1ccc(S(=O)(=O)NC(=O)c2ccc(N3CCN(Cc4ccccc4-c4ccc(Cl)cc4)CC3)cc2)cc1[N+](=O)[O-] | 49.5% and 28.1% | 72.7% | 0.46% | 1.66% | 0.15% | 2% | 0.19% | 3.31%
27 | O=C(Nc1cccc(C(F)(F)F)c1)c1cccc2cc(Oc3cc(CO)ncn3)ccc12 | 80.8% and 91.3% | 87.8% | 101% | 121% | 86.9% | 98.6% | 90.7% | 96.3%
28 | C[C@@H]1O[C@@H]1P(=O)(O)O [fosfomycin tromethamine] | 108% and 107% | 100% | 109% | 114% | 103% | 104% | 106% | 98.6%
29 | Cc1ccc(NC(=O)c2ccc(CN3CC[C@H](N(C)C)C3)c(C(F)(F)F)c2)cc1Nc1nccc(-c2cncnc2)n1 [Bafetinib (INNO-406)] | 1.12% and 1.27% | 4.57% | 54.6% | 43.2% | 49.9% | 49% | 23.6% | 30.4%
30 | Cc1nc2cccc(N)c2c(=O)n1C1CCC(=O)NC1=O (stereo not given) [Avadomide(CC-122)] | 108% and 111% | 111% | 102% | 92.7% | 99.2% | 98.2% | 159% | 169%
31 | CC(C)(CO)C(O)C(=O)NCCC(=O)O [Calcium D-Panthotenate] | 95.3% and 94.5% | 95.3% | 95.1% | 105% | 96.8% | 97.2% | 95.4% | 94%
32 | C[C@@H]([C@H](C)O)[C@H](N)C(=O)O [(4S)-4-Hydroxy-L-isoleucine] | 105% and 96.3% | 102% | 100% | 102% | 111% | 102% | 108% | 104%
33 | Clc1ccc(C(c2c[nH]c3ccccc23)c2c[nH]c3ccccc23)cc1 | 83% and 83.3% | 76.5% | 86.3% | 93.2% | 62.7% | 73% | 92% | 96.7%
34 | Cc1nc(NC(=O)N2CCC[C@H]2C(N)=O)sc1-c1ccnc(C(C)(C)C(F)(F)F)c1 [Alpelisib (BYL719)] | 93.3% and 102% | 90.4% | 55.6% | 52.6% | 52.6% | 65.1% | 32.2% | 41%
35 | COc1ccccc1OCC(O)CN1CCN(CC(=O)Nc2c(C)cccc2C)CC1 (stereo not given) [Ranolazine (Ranexa)] | 99.1% and 96.1% | 91.9% | 96.6% | 102% | 97.8% | 99.2% | 94.9% | 102%
36 | CC(NCCc1ccc(O)cc1)C(O)c1ccc(O)cc1 (stereo not given) [Ritodrine hydrochloride (Yutopar)] | 106% and 102% | 96.3% | 100% | 106% | 98.6% | 99.8% | 104% | 107%
37 | C#Cc1cccc(Nc2ncnc3cc(OC)c(OCCCCCCC(=O)NO)cc23)c1 | 1.25% and 12.2% | 3.12% | 9.16% | 8.09% | 1.03% | 0.53% | 1.68% | 2.66%
38 | CCCCN1CCCCC1C(=O)Nc1c(C)cccc1C (stereo not given) [Bupivacaine hydrochloride (Marcain)] | 92% and 102% | 98.8% | 97.7% | 103% | 98.5% | 102% | 100% | 104%
39 | CCS(=O)(=O)Nc1ccc2[nH]c(O)c(C(=Nc3ccc(CN4CCCCC4)cc3)c3ccccc3)c2c1 [Hesperadin] | 19.5% and 24% | 15.9% | 5.46% | 9.42% | 0.94% | 0.3% | 5.95% | 9.44%
40 | COc1c(-c2ccc3cc(NS(C)(=O)=O)ccc3c2)cc(-n2ccc(=O)[nH]c2=O)cc1C(C)(C)C [S5402 Dasabuvir(ABT-333).cdx] | 84% and 86.8% | 80.6% | 82% | 89.6% | 88.3% | 97.3% | 90.5% | 90.5%

Source: the supplement of paper PMC10981050
